Test results taken from PubChem BioAssay (NCI).
Compounds without any hit were thinned out: in the full panel of roughly 83,000, 20% have a hit.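 Testing used 96-well plates and a 48-hour single-concentration exposure. Example: -40 means 40% of the starting cells died.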 Active and inactive are the calls of the source. The calls were made as follows: active = growth percent below 10; inactive = the rest.

Key:
Test in all cases: NCI-60 one-dose screen, 48 h (100 = growth as untreated, 0 = no growth, -100 = all killed)
Details in all cases: 10 µM
SR leukemia = test system: SR leukemia
RPMI-8226 leukemia = test system: RPMI-8226 leukemia
OVCAR-8 ovarian = test system: OVCAR-8 ovarian
OVCAR-5 ovarian = test system: OVCAR-5 ovarian
OVCAR-4 ovarian = test system: OVCAR-4 ovarian
SK-OV-3 ovarian = test system: SK-OV-3 ovarian
IGROV1 ovarian = test system: IGROV1 ovarian
OVCAR-3 ovarian = test system: OVCAR-3 ovarian
HS 578T breast = test system: HS 578T breast
NCI/ADR-RES ovarian = test system: NCI/ADR-RES ovarian
T-47D breast = test system: T-47D breast
MDA-MB-435 melanoma = test system: MDA-MB-435 melanoma
SW-620 colon = test system: SW-620 colon
MCF7 breast = test system: MCF7 breast
HCT-116 colon = test system: HCT-116 colon
HCC-2998 colon = test system: HCC-2998 colon
KM12 colon = test system: KM12 colon
BT-549 breast = test system: BT-549 breast

Measured: growth

N#CN1CC[C@H](C(=O)Nc2ncc(-c3ccccc3)s2)C1
active: SR leukemia 0.907% | RPMI-8226 leukemia 3.84% | OVCAR-8 ovarian 2.85% | OVCAR-5 ovarian 1.27% | OVCAR-4 ovarian -6.05% | SK-OV-3 ovarian 5.15% | OVCAR-3 ovarian -32.5% | HS 578T breast -7.39% | NCI/ADR-RES ovarian 4.61% | T-47D breast -44% | MDA-MB-435 melanoma 0.958% | SW-620 colon 5.19% | MCF7 breast 3.54% | HCT-116 colon -3.16% | HCC-2998 colon -11.1% | KM12 colon -6.3%
inactive: IGROV1 ovarian 11%

C=CCNC(=S)NN
active: MCF7 breast 8.89% | HCT-116 colon 6.82%
inactive: SR leukemia 54.6% | RPMI-8226 leukemia 74.2% | OVCAR-8 ovarian 71.2% | OVCAR-5 ovarian 69.7% | OVCAR-4 ovarian 96.8% | SK-OV-3 ovarian 98.4% | IGROV1 ovarian 45.3% | OVCAR-3 ovarian 96.5% | HS 578T breast 89.5% | NCI/ADR-RES ovarian 82.7% | T-47D breast 50.5% | MDA-MB-435 melanoma 95.4% | SW-620 colon 85.5% | HCC-2998 colon 107% | KM12 colon 98.6%

Nc1c(C(=O)NC2CCCCC2)sc2nc3c(cc12)C(=O)CCC3
inactive: SR leukemia 78.7% | RPMI-8226 leukemia 100% | OVCAR-8 ovarian 101% | OVCAR-5 ovarian 114% | OVCAR-4 ovarian 105% | SK-OV-3 ovarian 120% | IGROV1 ovarian 116% | OVCAR-3 ovarian 112% | HS 578T breast 102% | NCI/ADR-RES ovarian 102% | T-47D breast 94.2% | MDA-MB-435 melanoma 54.7% | SW-620 colon 98.8% | MCF7 breast 83.2% | HCT-116 colon 102% | HCC-2998 colon 121% | KM12 colon 91.8%

CCNC(=S)NN
active: MCF7 breast 5.44%
inactive: SR leukemia 61.6% | RPMI-8226 leukemia 75.9% | OVCAR-8 ovarian 71.1% | OVCAR-5 ovarian 69.3% | OVCAR-4 ovarian 82.2% | SK-OV-3 ovarian 104% | IGROV1 ovarian 12.8% | OVCAR-3 ovarian 106% | HS 578T breast 100% | NCI/ADR-RES ovarian 83.8% | T-47D breast 47.2% | MDA-MB-435 melanoma 93.7% | SW-620 colon 83.2% | HCT-116 colon 10.4% | HCC-2998 colon 94.7% | KM12 colon 109%

O=C(N/N=C\c1cc(Cl)ccc1O)c1ccncc1
inactive: SR leukemia 26.8% | RPMI-8226 leukemia 52.7% | OVCAR-8 ovarian 44.5% | OVCAR-5 ovarian 83.9% | OVCAR-4 ovarian 31.4% | SK-OV-3 ovarian 59.4% | IGROV1 ovarian 33% | OVCAR-3 ovarian 19.1% | HS 578T breast 125% | NCI/ADR-RES ovarian 26.8% | T-47D breast 30.1% | MDA-MB-435 melanoma 89.4% | SW-620 colon 64.7% | MCF7 breast 14.6% | HCT-116 colon 24.6% | HCC-2998 colon 45.2% | KM12 colon 53.6%

CCOC(=O)[C@@H]1[C@H](c2ccccc2)[C@H]([N+](=O)[O-])[C@H](c2cn(-c3ccccc3)nc2C)N1Cc1ccccc1
inactive: SR leukemia 46.9% | RPMI-8226 leukemia 50% | OVCAR-8 ovarian 71.4% | OVCAR-5 ovarian 106% | OVCAR-4 ovarian 77.5% | SK-OV-3 ovarian 84.3% | IGROV1 ovarian 99.9% | OVCAR-3 ovarian 82.8% | HS 578T breast 90.5% | NCI/ADR-RES ovarian 71.6% | T-47D breast 44% | MDA-MB-435 melanoma 92.3% | SW-620 colon 73.1% | MCF7 breast 67.6% | HCT-116 colon 37.5% | HCC-2998 colon 94% | KM12 colon 88%

NS(=O)(=O)c1ccc(N2N=C(c3ccc(-c4ccccc4)cc3)CC2c2ccc(Cl)cc2)cc1 (stereo unspecified)
inactive: SR leukemia 73.5% | RPMI-8226 leukemia 63.4% | OVCAR-8 ovarian 78% | OVCAR-5 ovarian 95% | OVCAR-4 ovarian 76.1% | SK-OV-3 ovarian 95% | IGROV1 ovarian 88.1% | OVCAR-3 ovarian 94.3% | HS 578T breast 88.6% | NCI/ADR-RES ovarian 84.5% | T-47D breast 74.6% | MDA-MB-435 melanoma 77.4% | SW-620 colon 93.2% | MCF7 breast 62.6% | HCT-116 colon 50.4% | HCC-2998 colon 89.3% | KM12 colon 68.6%

COc1cc(C)c2sc3ccccc3c(=O)c2c1NCCN(C)C
active: SR leukemia 3.64%
inactive: RPMI-8226 leukemia 33.3% | OVCAR-8 ovarian 40.5% | OVCAR-5 ovarian 87% | OVCAR-4 ovarian 72.8% | SK-OV-3 ovarian 65.7% | IGROV1 ovarian 29.3% | OVCAR-3 ovarian 87.4% | HS 578T breast 58.6% | NCI/ADR-RES ovarian 61.9% | T-47D breast 78.4% | MDA-MB-435 melanoma 12% | SW-620 colon 34.9% | MCF7 breast 22.2% | HCT-116 colon 43% | HCC-2998 colon 28.9% | KM12 colon 65%

Cc1c(C(=O)N[C@H](CO)Cc2ccccc2)[nH]c2ccc(Cl)cc2c1=O
inactive: SR leukemia 81.4% | RPMI-8226 leukemia 92.3% | OVCAR-8 ovarian 96.6% | OVCAR-5 ovarian 112% | OVCAR-4 ovarian 108% | SK-OV-3 ovarian 99.8% | IGROV1 ovarian 106% | OVCAR-3 ovarian 111% | HS 578T breast 102% | NCI/ADR-RES ovarian 108% | T-47D breast 89.9% | MDA-MB-435 melanoma 89.3% | SW-620 colon 101% | MCF7 breast 92.7% | HCT-116 colon 97.4% | HCC-2998 colon 94.4% | KM12 colon 106%

O=C(NC1CCCC1)c1ccc(N2CCC(NCc3cccc(C(F)(F)F)c3)CC2)cc1
inactive: RPMI-8226 leukemia 71.3% | OVCAR-8 ovarian 95.2% | OVCAR-5 ovarian 94.2% | OVCAR-4 ovarian 89.5% | SK-OV-3 ovarian 98.4% | IGROV1 ovarian 94.1% | OVCAR-3 ovarian 90.4% | HS 578T breast 96.1% | NCI/ADR-RES ovarian 88.3% | T-47D breast 83.2% | MDA-MB-435 melanoma 105% | SW-620 colon 97% | MCF7 breast 95.8% | HCT-116 colon 86.5% | HCC-2998 colon 41.2% | KM12 colon 84.5%
active: SR leukemia 0.0064%

CCN1CCN(c2ccc(Nc3ncnc4c3nnn4CCc3cc(OC)cc(OC)c3)cc2)CC1
inactive: SR leukemia 89.2% | RPMI-8226 leukemia 91.1% | OVCAR-8 ovarian 87.5% | OVCAR-5 ovarian 86.7% | OVCAR-4 ovarian 86.7% | SK-OV-3 ovarian 101% | IGROV1 ovarian 111% | OVCAR-3 ovarian 99.2% | HS 578T breast 88.2% | NCI/ADR-RES ovarian 92.3% | T-47D breast 73.3% | MDA-MB-435 melanoma 95.4% | SW-620 colon 102% | MCF7 breast 85.8% | HCT-116 colon 77.9% | HCC-2998 colon 109% | KM12 colon 99.1%

CCNC1(NC#N)CCCCC1
inactive: SR leukemia 103% | RPMI-8226 leukemia 101% | OVCAR-8 ovarian 84.4% | OVCAR-5 ovarian 116% | OVCAR-4 ovarian 113% | SK-OV-3 ovarian 104% | IGROV1 ovarian 115% | OVCAR-3 ovarian 109% | HS 578T breast 103% | NCI/ADR-RES ovarian 101% | T-47D breast 104% | MDA-MB-435 melanoma 97.7% | SW-620 colon 104% | MCF7 breast 104% | HCT-116 colon 103% | HCC-2998 colon 96.2% | KM12 colon 105%

CC(=O)Nc1nc(C)c(C(=O)N/N=C/c2cccn2C)s1
inactive: SR leukemia 107% | RPMI-8226 leukemia 110% | OVCAR-8 ovarian 101% | OVCAR-5 ovarian 110% | OVCAR-4 ovarian 108% | SK-OV-3 ovarian 141% | OVCAR-3 ovarian 105% | HS 578T breast 72.5% | NCI/ADR-RES ovarian 96% | T-47D breast 121% | MDA-MB-435 melanoma 104% | SW-620 colon 102% | MCF7 breast 87.5% | HCT-116 colon 111% | HCC-2998 colon 70.8% | KM12 colon 105%
active: IGROV1 ovarian -1.21%

O=C1/C(=C/c2cccs2)CCC/C1=C\c1cccs1
inactive: SR leukemia 78.1% | RPMI-8226 leukemia 57.5% | OVCAR-8 ovarian 93.2% | OVCAR-5 ovarian 79.5% | OVCAR-4 ovarian 77.9% | SK-OV-3 ovarian 101% | IGROV1 ovarian 98.8% | OVCAR-3 ovarian 107% | HS 578T breast 95.7% | NCI/ADR-RES ovarian 88.7% | T-47D breast 17.8% | BT-549 breast 110% | MDA-MB-435 melanoma 81.3% | MCF7 breast 21.4% | HCT-116 colon 80.2% | HCC-2998 colon 89.1% | KM12 colon 65.6%

Fc1cc(-c2ncc(-c3cc(F)c(F)c(F)c3)c(NC3CCCCCC3)n2)cc(F)c1F
inactive: SR leukemia 95.9% | RPMI-8226 leukemia 96.3% | OVCAR-8 ovarian 102% | OVCAR-5 ovarian 110% | OVCAR-4 ovarian 89.1% | SK-OV-3 ovarian 115% | IGROV1 ovarian 110% | OVCAR-3 ovarian 110% | HS 578T breast 102% | NCI/ADR-RES ovarian 106% | T-47D breast 102% | MDA-MB-435 melanoma 96.8% | SW-620 colon 96.9% | MCF7 breast 90.8% | HCT-116 colon 101% | HCC-2998 colon 127% | KM12 colon 101%

N#C/C(=C\N1C(=O)/C(=C/c2cccc([N+](=O)[O-])c2)SC1=S)c1nc2ccccc2s1
inactive: SR leukemia 73.4% | RPMI-8226 leukemia 60.4% | OVCAR-8 ovarian 94.7% | OVCAR-5 ovarian 102% | OVCAR-4 ovarian 61.4% | SK-OV-3 ovarian 77.7% | IGROV1 ovarian 83.7% | OVCAR-3 ovarian 90.4% | HS 578T breast 95.9% | NCI/ADR-RES ovarian 94.1% | T-47D breast 54.7% | MDA-MB-435 melanoma 76.2% | SW-620 colon 105% | MCF7 breast 70.9% | HCT-116 colon 81.6% | HCC-2998 colon 100% | KM12 colon 81.3%

Nc1nc2c(ncn2C2OC3COP(=O)(O)OC4C(COP(=O)(O)OC2C3O)OC(n2cnc3c(N)ncnc32)C4O)c(=O)[nH]1 (stereo unspecified)
inactive: SR leukemia 57.8% | RPMI-8226 leukemia 99.4% | OVCAR-8 ovarian 102% | OVCAR-5 ovarian 103% | OVCAR-4 ovarian 105% | SK-OV-3 ovarian 87.3% | IGROV1 ovarian 109% | OVCAR-3 ovarian 107% | HS 578T breast 105% | NCI/ADR-RES ovarian 102% | T-47D breast 84.4% | MDA-MB-435 melanoma 105% | SW-620 colon 107% | MCF7 breast 109% | HCT-116 colon 94% | HCC-2998 colon 99.3% | KM12 colon 104%

O=C(O)c1cc(C(F)(F)F)cc(C(F)(F)F)c1
inactive: SR leukemia 85.3% | RPMI-8226 leukemia 104% | OVCAR-8 ovarian 106% | OVCAR-5 ovarian 107% | OVCAR-4 ovarian 108% | SK-OV-3 ovarian 112% | IGROV1 ovarian 114% | OVCAR-3 ovarian 107% | HS 578T breast 109% | NCI/ADR-RES ovarian 107% | T-47D breast 104% | BT-549 breast 105% | MDA-MB-435 melanoma 104% | MCF7 breast 101% | HCT-116 colon 99.8% | HCC-2998 colon 103% | KM12 colon 105%
